High-throughput results from PubChem.
The list is not random: actives were taken first. Their share in the collection is about 9.2%.
ELG1 repair inh: inhibitors of ELG1-dependent DNA repair in HEK293T cells | AID 504467 | HEK293T ELG1-luciferase reporter, luminescence, 16 h; DNA damage induced by 5-fluorouridine | hit rate 2.3% among 330,000 | Potency, µM (highest dose often 46.1 µM), for inactives: at the top dose activity change, negative = inhibition, actives largely listed as inhibitors; further: on the % scale 0 is the no-effect control and ±100 the full control effect; nearly all actives have a fitted effect of over 55% in size
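Quantitative HTS, concentration-response format. 2,000 cells/well co-treated with 5-fluorouridine and compound, 16 hr in 5% CO2 at 37 °C; ONE-Glo luminescence read after 30 min.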
FLuc modulator: firefly luciferase modulation, counter-screen for miR-21 project. P08659. purified FLuc, Km substrates, luminescence inhibition. Potency, µM (doses to about 57.5 µM), for the others: at the highest dose activity change, negative = inhibition, usual class: inhibitors. hit rate 6.9% among 360,000;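 further: plate controls were vehicle for no effect and reference inhibitor for full effect; nearly all actives have a fitted effect of over 55% in size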
Target sequence (P08659 whole entry, looked up): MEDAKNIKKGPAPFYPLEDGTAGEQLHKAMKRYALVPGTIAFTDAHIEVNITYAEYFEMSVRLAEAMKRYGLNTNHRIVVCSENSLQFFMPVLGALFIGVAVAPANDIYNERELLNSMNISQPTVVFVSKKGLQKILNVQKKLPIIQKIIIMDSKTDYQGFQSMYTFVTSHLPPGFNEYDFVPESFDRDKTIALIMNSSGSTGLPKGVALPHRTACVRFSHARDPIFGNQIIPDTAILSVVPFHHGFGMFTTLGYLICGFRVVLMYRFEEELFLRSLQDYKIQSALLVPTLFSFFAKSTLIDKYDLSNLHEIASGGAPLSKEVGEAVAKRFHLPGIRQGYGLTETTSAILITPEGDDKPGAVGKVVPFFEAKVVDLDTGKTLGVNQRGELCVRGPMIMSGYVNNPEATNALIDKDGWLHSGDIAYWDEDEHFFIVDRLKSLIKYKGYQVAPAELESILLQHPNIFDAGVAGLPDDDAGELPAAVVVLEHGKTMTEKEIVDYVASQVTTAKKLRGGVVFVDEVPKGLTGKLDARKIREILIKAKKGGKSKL
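Biochemical qHTS of compounds, final roughly 60 µM downward over six points, against 10 nM purified firefly luciferase using Km concentrations of substrates (10 uM D-luciferin, 10 uM ATP) in Tris acetate pH 7.5 buffer; luminescence output.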
SMN2 splice enh: enhancers of SMN2 splice variant expression. HEK293 SMN2-luciferase splicing reporter, luminescence, 30-36 h. Potency, µM (doses to about 46.1 µM), for the others: top-dose activity change, positive = activation, usual class: activators. hit rate 2.8% among 210,000. AID 1458; further: % of control where 0% means no effect; nearly all actives have a fitted effect of over 55% in size
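HEK293 cells carry an SMN2 […]–luciferase reporter in which exon 7 inclusion puts luciferase in frame. Cells were plated 10-12 h before compound addition, then incubated 30-36 h at 37C. ONE-Glo luminescence was read; sodium butyrate at 4.5 mM final served as control.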
Rab9 prom act: Rab9 promoter activation; Huh7 Rab9 promoter-luciferase reporter, luminescence, 24 h; hit rate 2.8% among 320,000; Potency, µM (highest dose often 9.22 µM), without a hit: at the highest dose activation, negative = inhibition, usual class: activators; further: % of control where 0% means no effect; nearly all actives have a fitted effect of over 60% in size
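Huh7 cells stably carrying a Rab9 promoter-luciferase reporter, 1500 cells per well in OP-MEM I with 10% FBS, treated with compound 24 hours at 37C. Luciferase activity read by luminescence after 10 minutes with Amplite reagent.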
ELG1 genotoxic: inducers of genotoxicity in HEK293T ELG1-luciferase cells; HEK293T ELG1-luciferase reporter, luminescence, 16 h; Potency, µM (titrated, usually from 46 µM), inactives show top-dose activity change, positive = activation, actives largely listed as activators; hit rate 1.3% among 330,000; AID 504466; further: % of control where 0% means no effect; nearly all actives have a fitted effect of over 60% in size
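HEK293T cells expressing luciferase-tagged ELG1 were exposed to compound or DMSO vehicle for 16 hr at 37 °C and 5% CO2. Luciferase activity was then measured with ONE-Glo after 30 min at room temperature.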
NPC1 prom act: NPC1 promoter activation; Huh7 NPC1 promoter luciferase reporter, 24 h; hit rate 2.4% among 320,000; Potency, µM (doses to about 9.22 µM), for the others: top-dose activation, most hits filed as activators; AID 485313; further: % of control where 0% means no effect; nearly all actives have a fitted effect of over 60% in size
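Stably transfected Huh7 (NPC1 promoter→luciferase), 1500 cells/well in Opti-MEM + 10% FBS, 2 h settle, then compound 24 h at 37 °C. Luminescence after 10 min with Amplite reagent.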
An asterisk follows results filed as active; ? = inconclusive; / = not tested or not shown; [ ] = dose if it differs, or a comment. The call rests on the fitted dose curve; in most records, active means well fitted curve in the direction sought with a large enough effect; inconclusive means small, poorly fitted or top-dose-only effect, or another doubt; inactive means no such curve, though single readings can be large; an effect the other way counts as inactive or inconclusive. Potency means the concentration at half of the fitted maximal effect.

SMILES | ELG1 repair inh | FLuc modulator | SMN2 splice enh | Rab9 prom act | ELG1 genotoxic | NPC1 prom act
CCOC(=O)C1CCN(C(=O)C2CCN(S(=O)(=O)c3ccc4c(c3)CC(C)N4C(C)=O)CC2)CC1 (stereo unspecified) | 10.3µM* | -3.1% | / | -7.7% | -0.3%[9.26 µM] | -5.6%
Fc1ccc(Nc2nnc(C(F)(F)F)s2)cc1 | ? | -6.2% | / | -3.7% | -3.9% | -0.1%
O=C(NCCc1ccccc1)C1CCCN1C(=O)Nc1ccc(Cl)cc1 (stereo unspecified) | -8.6% | 0.8% | / | 6.2% | 1.4% | -1.5%
Oc1ccc(C23CC4CC(CC(C4)C2)C3)cc1O | 5.3% | 15.1µM* | / | 4.9% | 2.2% | 2.3%
Cc1sc2nc(CC(=O)N3CCCC3)[nH]c(=O)c2c1C | 7.6% | ? | 11.5% | 2.6% | 5.8% | -3.8%
CCOc1ccccc1NC(=O)Cn1c(=O)n(-c2ccccc2)c(=O)c2c1c1cc(C)ccc1n2C | / | 1.0% | / | / | / | /
CCOC(=O)c1cc(CC)sc1NC(=O)COc1ccccc1C | / | -2.3% | -6.3% | / | / | /
Cc1oc(-c2ccccc2)nc1CS(=O)CC(=O)NC1CCCC1 (stereo unspecified) | 13.5% | 2.2% | / | 1.7% | -3.8% | 1.4%
c1ccc2oc(NC3=NCN(C4CCCCC4)CN3)nc2c1 | ? | ? | / | ? | ? | 2.51µM*
COc1ccc(C(=O)Nc2cccc(OC)c2)cc1 | ? | 6.75µM* | 2.82µM* | 1.26µM* | 2.31µM* | 2µM*
CC1CCCCN1S(=O)(=O)c1ccc2c(c1)C(C)(C)C(=O)N2C (stereo unspecified) | 16.9% | -0.1% | / | -2.6% | 3.0% | 0.5%
Cc1cc(NC(=O)c2ccc(NC(=O)CCS(=O)(=O)c3cccs3)cc2)ccc1Br | / | -1.9% | 15.8µM* | / | / | /
CC(C)NC(=S)NC(=O)c1ccc(Cl)cc1Cl | -0.4% | -17.6% | -0.2%[1.84 µM] | 0.5% | 0.9% | 0.1%
CC(C)Oc1ccc(CSc2ncn[nH]2)cc1 | ? | 15.1µM* | / | ? | 9.3% | 26.0%
COc1ccc(CCNC(=O)c2ccc(Cl)c(S(=O)(=O)N3CCCCCC3)c2)cc1 | ? | 2.4% | / | -30.4% | -11.6% | -17.7%
CCCCC(=O)Nc1cc(C(=O)NCCc2ccccc2)ccc1Cl | ? | -4.2% | 7.94µM* | 2.51µM* | ? | 2.24µM*
c1ccc(-c2nc(-c3cccnc3)cs2)cc1 | ? | 12µM* | / | ? | ? | ?
C=CCn1c(SCC(=O)Nc2cccc(S(N)(=O)=O)c2)nnc1C1CCCCC1 | -5.2% | / | / | -4.2% | -0.1% | -0.4%
CCOC(=O)C1=C(COC(=O)/C=C/c2ccccc2F)NC(=O)NC1C (stereo unspecified) | -5.4% | 3.8% | / | 1.6% | 10.0% | -3.5%
O=C(N/N=C/c1ccccc1OCc1ccccc1Cl)c1cccnc1 | -4.3% | 23.9µM* | -20.8% | -4.5% | 4.7% | 0.2%
CCc1ccc(-c2nc(CCl)cs2)cc1 | ? | 3.79µM* | / | ? | ? | ?
Nc1c(C(=O)CSc2ncccn2)c(=O)[nH]c(=O)n1C1CC1 | ? | 1.5% | / | 16.8% | 2.6% | 13.0%
COc1ccc(NC(=O)c2oc3ccc(S(=O)(=O)N4CCC5(CC4)OCCO5)cc3c2C)cc1Cl | / | -8.8% | / | / | / | /
O=C(CCS(=O)(=O)c1ccccc1)Nc1nc2cc3c(cc2s1)OCO3 | ? | 13.5µM* | / | 18.6% | 9.6% | 21.7%
CCC(=O)N1CCc2cc(S(=O)(=O)N3CCCCC3CC)ccc21 (stereo unspecified) | 20.3% | 1.2% | / | -5.7% | -2.0% | 0.4%
SMILES | ELG1 repair inh | FLuc modulator | SMN2 splice enh | Rab9 prom act | ELG1 genotoxic | NPC1 prom act
CCN(CC)c1ccc(C=C2C(=O)OC3(CCCCC3)OC2=O)cc1 | ? | ? | -5.9% | 9.8% | -0.2% | -5.2%
CCc1ccc(OCC(=O)N2CCc3ccccc32)cc1 | ? | 2.69µM* | / | 2.24µM* | ? | 3.55µM*
O=C(COC(=O)c1ncc(Cl)c(Cl)c1Cl)c1ccc(Cl)s1 | 10.3% | 12µM* | 17.0% | 4.1% | 0.8% | 10.2%
O=C(CSc1nnc(-c2ccc(Cl)cc2)n1-c1ccc(Cl)cc1)N/N=C/c1ccco1 | 23.1µM* | 0.9% | -27.6% | -0.5% | -6.8% | -2.1%
CCN1CCN(c2nc3c(S(=O)(=O)c4ccc(C)cc4)nnn3c3ccsc23)CC1 | / | -5.0% | / | / | / | /
Cc1ccc(/C=C2\OC(=O)c3ccccc32)cc1 | ? | 1.07µM* | ? | -0.4% | ? | -1.8%
COc1cccc(NC(=O)CN(C)C(=O)c2ccc(S(=O)(=O)Nc3ccccc3F)cc2)c1 | 10.8% | 0.9% | / | -0.7% | -0.3% | -3.3%
COc1ccc(NS(=O)(=O)c2ccc(N3CC(O)=C(c4ccccc4)C3=N)cc2)cc1 | 0.0% | -2.4% | / | -3.0% | 0.4% | -6.5%
COc1ccc(OCCCn2c(=O)oc3ccc(C)cc32)cc1 | / | -10.4% | ? | / | / | /
COC(=O)c1ccc(COc2ccccc2/C=N/NC(=O)c2cccnc2)cc1 | ? | 21.3µM* | -5.4% | 0.4% | 6.2% | -2.8%
CCc1ccc(CNC(=O)c2cnc3sc(N4CCCCC4)nn3c2=O)cc1 | / | -6.0% | / | / | / | /
COc1ccc(C2CC2/C(=N/O)c2ccccn2)cc1 (stereo unspecified) | 6.1% | ? | 12.3% | ? | 4.3% | 14.2%
CCCn1c(/N=C/c2ccccc2O)nc2ccccc21 | 1.8% | -0.4% | -2.9% | -0.5% | 1.8% | -4.3%
Cc1ccc(-c2ccc(SCC(=O)Nc3nonc3C)nn2)cc1 | ? | 12µM* | 6.0% | ? | ? | ?
Cc1cccc(-n2ncc3c(Nc4ccc(F)cc4)ncnc32)c1 | ? | ? | 11.2µM* | 2.51µM* | 14.6µM* | ?
O=C(OCc1ccccc1)c1cccc(-c2nnc(-c3ccccc3)o2)c1 | ? | -18.7% | ? | ? | ? | 1.58µM*
CCS(=O)(=O)c1ccc2oc(Nc3cc(C)cc(C)c3)nc2c1 | ? | -5.8% | -34.3% | -1.6% | -0.6% | 0.5%
COC(=O)c1cc(C(=O)OCC(=O)N(C)C2CCS(=O)(=O)C2)cc([N+](=O)[O-])c1 (stereo unspecified) | 3.9% | 4.1% | 11.8% | 1.7% | 7.9% | -1.0%
O=C(N/N=C/c1cccc(Oc2ccccc2)c1)c1cccc(Br)c1 | ? | ? | -21.7% | 15.3% | -5.4% | 4.0%
COc1ccc(OC)c(NC(=O)CCn2cccn2)c1 | / | 4.6% | / | / | / | /
Cc1cccc(NC(=O)c2onc3c2CCCC3)n1 | ? | 0.757µM* | / | 0.398µM* | 0.92µM* | 0.501µM*
COC(=O)c1sc2cccc(F)c2c1S(=O)(=O)N1CCN(c2cccc(C)c2)C(C)C1 (stereo unspecified) | / | -3.1% | / | / | / | /
C=CCOC(=O)C1=C(C)NC(SCC(N)=O)=C(C#N)C1c1cccs1 (stereo unspecified) | -13.0% | 1.5% | -6.3% | -4.8% | -2.4% | 0.1%
